Source: PubChem (National Center for Advancing Translational Sciences (NCATS))
HCMV inh – human cytomegalovirus inhibition; HFF cells, HCMV-luciferase reporter, 72 h; stronger effect = lower value; activity change, negative = inhibition, % at 57.5 µM; hit rate 4.5% among 410,000; in the data active means activity change below about -60%; inconclusive means no clear call, values can overlap the other calls; inactive means above about -39%
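Luciferase read-out from HCMV-luciferase-infected HFFs (MOI 1 PFU/cell) 72 h post infection at 37C; compounds added after 16 h cell attachment; activity normalized between buffer-only basal and Salinomycin (10uM) inhibitor controls.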
AmpC inh no detg – blocks E. coli AmpC beta-lactamase in detergent-free assay | P00811 | AmpC nitrocefin hydrolysis, absorbance 480 nm, 0.0001% Triton | Potency, µM (top dose mostly 57.1 µM), for inactives: at the top dose activity change, negative = inhibition, actives largely listed as inhibitors | hit rate 0.52% among 330,000 | AID 485341;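 further: potency means the concentration at half of the fitted maximal effect; plate controls were no compound for no effect and no enzyme for full effect; nearly all actives have a fitted effect of over 20% in size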
Target sequence (P00811 whole entry, looked up): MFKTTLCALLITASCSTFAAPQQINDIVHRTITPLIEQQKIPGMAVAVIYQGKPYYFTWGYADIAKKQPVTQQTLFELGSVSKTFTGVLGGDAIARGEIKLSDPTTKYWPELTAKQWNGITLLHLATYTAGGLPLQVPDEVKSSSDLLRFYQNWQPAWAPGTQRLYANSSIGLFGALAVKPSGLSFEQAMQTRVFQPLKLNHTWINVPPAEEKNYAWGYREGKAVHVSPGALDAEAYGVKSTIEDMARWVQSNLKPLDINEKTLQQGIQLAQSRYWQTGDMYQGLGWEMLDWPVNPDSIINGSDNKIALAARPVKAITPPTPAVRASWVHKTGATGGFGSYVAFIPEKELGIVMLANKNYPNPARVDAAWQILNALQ
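AmpC (5.3 nM in the dispensed reagent) in 20 mM phosphate pH 7.0 with 0.01% (detergent screen) or 0.0001% Triton X-100 was preincubated with compounds for 15 min at room temperature. Nitrocefin was then added from an 800 uM solution, and hydrolysis was followed at 480 nm.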
AmpC detergent – inhibitors of E. coli AmpC beta-lactamase with detergent | AID 485294 | AmpC hydrolysis of nitrocefin, absorbance 480 nm, 0.01% Triton | P00811 | hit rate 0.041% among 370,000 | Potency, µM (top dose mostly 114 µM), for the others: at the top dose activity change, negative = inhibition, usual class: inhibitors;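 further: potency means the concentration at half of the fitted maximal effect; 0% = no-compound wells and -100% = no-enzyme wells; nearly all actives have a fitted effect of over 25% in size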
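AmpC (5.3 nM in the dispensed reagent) in 20 mM phosphate pH 7.0 with 0.01% (detergent screen) or 0.0001% Triton X-100 was preincubated with compounds for 15 min at room temperature. Nitrocefin was then added from an 800 uM solution, and hydrolysis was followed at 480 nm.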
FMDV inh – blocks foot and mouth disease virus; FMDV antiviral cell-based qHTS; hit rate 1.2% among 410,000; Potency, µM (series often up to 57.9 µM), inactives show at the top dose activity change, negative = inhibition, actives largely listed as inhibitors; AID 1159524; calls by dose curve; tested in HEK293T cells; further: read-out not given here; potency means the concentration at half of the fitted maximal effect; nearly all actives have a fitted effect of over 45% in size
HCV inh – HCV inhibition; hit rate 3.4% among 340,000; Potency, µM (highest dose often 41.8 µM), inactives show at the top dose activity change, negative = inhibition, most hits filed as inhibitors; AID 651820; Huh7.5.1 HCVcc-Cre infection, luciferase reporter, 44 h; further: potency means the concentration at half of the fitted maximal effect
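Cells seeded at 1,000/well and cultured 4 h, then compounds added followed by HCVcc-Cre virus (~0.5 moi). After 44 h further culture, luciferase substrate was added, plates held 15 min at room temperature, and luminescence read for 15 sec.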
An asterisk follows results filed as active; ? = inconclusive; / = not tested or not shown; + = active, no number; ! = not active in a repeat. The list is not random: actives were taken first. Their share in the collection is about 7.3%. Unless noted, the call rests on the fitted dose curve; in most records, active means well fitted curve in the direction sought with a large enough effect; inconclusive means small, poorly fitted or top-dose-only effect, or another doubt; inactive means no such curve, though single readings can be large; an effect the other way counts as inactive or inconclusive. Unless noted, on the % scale 0 is the no-effect control and ±100 the full control effect.

SMILES	HCMV inh	AmpC inh no detg	AmpC detergent	FMDV inh	HCV inh
COc1ccc(-c2nc3cc(C)c(Br)c(C)n3c2Cc2cccc(F)c2)cc1OC	-14.7	/	/	-19.9%	/
CCCCn1c(N)c(N(CCC(C)C)C(=O)CSc2nc3ccccc3n2C)c(=O)[nH]c1=O	-18.4	/	/	-14.9%	10µM*
CCOc1ccccc1NC(=O)c1c(NCc2cccs2)sc2c1CCCCC2	?	/	-4.2%	38.1%	/
CCCN1C(=O)/C(=C/c2ccc(N3CCOCC3)cc2)NC1=S	-4.9	-10.9%	-1.6%	-15.6%	-20.5%
Cc1coc2cc3oc(=O)c(CCC(=O)N4CCC(C(=O)O)(c5ccccc5)CC4)c(C)c3cc12	-4.8	-14.4%	-11.8%	-17.9%	18.1%
COC(=O)c1cnc(Oc2ccc(NC(=O)NC(=O)c3c(OC)cccc3OC)cc2)cc1C(F)(F)F	-97.9*	3.0%	-4.1%	-27.1%	-24.3%
COc1ccc(NC(=O)c2nn(C)c(=O)c3ccccc23)cc1S(=O)(=O)Nc1ccccc1Cl	87.9	97.4%	-0.4%	85.8%	12.6µM*
COc1ccc(OC)c(NC(=O)c2oc(=O)c3ccccc3c2-c2ccccc2)c1	14.9	/	6.3%	0.0%	/
CCOc1ccccc1NC(=O)c1cc(-c2cc(OC)c(OC)c(OC)c2)nc2ccccc12	28.8	104.5%	-2.0%	-23.5%	8.91µM*
COc1ccccc1Cn1c(/C=C/c2ccccc2)nc2ccccc21	-24.5	4.3%	7.0%	-18.2%	10µM*
COCCn1c(SCC(=O)Nc2cccnc2Cl)nc2ccccc2c1=O	0.0	-9.9%	5.4%	-20.4%	-10.7%
CC(=O)Nc1nonc1-c1nnc(SCC(=O)Nc2ccc(F)cc2F)n1-c1ccccc1	-6.3	/	0.1%	-14.0%	/
COc1ccc(N=C(NN)c2ccc3ccccc3n2)cc1	-89.2*	-8.2%	-8.5%	38.5%	6.1%
Cc1oc2ccccc2c1CC(=O)NCCCN(C)C	-64.3*	-5.7%	-0.9%	-20.0%	-13.4%
CCOC(=O)N1CCC(NCCNC(=O)c2ccccc2)CC1	-70.0*!	-26.0%	1.2%	10.1%	6.4%
N#Cc1ccccc1NC(=O)CSc1ccc([N+](=O)[O-])cn1	-65.8*	-9.6%	-7.2%	-2.6%	5.0%
COc1ccc(C(=O)Nc2ccc3oc(Cc4ccc(Cl)cc4)nc3c2)cc1OC	-23.2	81.6%	?	?	11.2µM*
N#Cc1c(-c2ccccc2)c(C#N)c2nc3ccccc3n2c1N	-2.9	-26.8%	?	?	?
COc1cc(NS(=O)(=O)c2ccc(C)c(C)c2)c(OC)cc1Cl	-69.3*	-16.1%	2.0%	-1.6%	-9.5%
CC(C)c1ccc(/C=C2\SC(=S)N(CCC(=O)N3CCCCC3CCO)C2=O)cc1 (stereo unspecified)	-100.4*	38.0%	?	11.2µM*	-17.0%
Cc1ccc(C(NC(=O)N2CCOCC2)=C(Cl)Cl)cc1F	-69.4*	-9.2%	?	/	10µM*
CCOC(=O)C1(CCCc2ccccc2)CCN(Cc2cnc(C)s2)CC1	30.7	159.3%	5.4%	?	?
CCN(CC)C(=O)Cn1c(=O)n(-c2ccc(Cl)cc2)c(=O)c2c3c(sc21)CCC3	-25.8	/	27.7%	-2.6%	/
O=Cc1c(Sc2ccccn2)nc2ccccn2c1=O	149.1	-15.7%	0.8%	?	35.5µM*
C=C1C(=O)[C@]23C[C@H]1CCC2[C@@]1(C)C(C[C@@H]3O)[C@](C)(C(=O)OC)CC[C@@H]1O (stereo partly specified)	-101.9*	/	/	20µM*	/
SMILES	HCMV inh	AmpC inh no detg	AmpC detergent	FMDV inh	HCV inh
Cc1[nH]n(-c2ccc([N+](=O)[O-])cc2)c(=O)c1C=NCCc1c(C)[nH]c2ccccc12	-10.4	-22.0%	?	25.1µM*	-2.7%
c1ccc(C(c2cccs2)c2c[nH]c3ccccc23)cc1 (stereo unspecified)	-66.5*	/	-0.3%	?	/
CN(C)c1ccc(C(C(=O)NCc2ccccc2)N(Cc2ccco2)C(=O)c2snc(C(N)=O)c2N)cc1 (stereo unspecified)	-76.4*	-51.3%	-14.1%	-10.1%	12.6µM*
CCOC(=O)CC1NCCc2c1[nH]c1ccc(OC)cc21 (stereo unspecified)	/	-23.5%	-8.7%	3.6%	7.8%
COc1ccc(-n2cccc2/C=C/[N+](=O)[O-])cc1	-101.6*	-16.1%	-12.2%	28.2µM*	?
Cc1ccc(S(=O)(=O)NCCc2ccncc2)cc1	49.3	1.9%	-6.5%	78.7%	8.3%
O=[N+]([O-])c1c(NCCCO)cc(N2CCCCCC2)c2nonc12	-22.8	123.1%	5.0%	-17.1%	-3.8%
O=[N+]([O-])c1cccc(-c2cc(-c3cc(Br)ccc3O)[nH]n2)c1	?	-23.3%	-15.9%	28.2µM*	10µM*
CC(Oc1ccc(Cl)cc1Cl)C(=O)N(C)c1ccccc1 (stereo unspecified)	-67.2*	31.3%	?	1.5%	0.1%
CN(C)CC(C)(O)c1ccc2c(c1)CN(Cc1cccn1-c1ncccn1)CCO2 (stereo unspecified)	/	/	/	-10.0%	/
CSc1nc2c(c(=O)[nH]c(=O)n2C)n1Cc1ccccc1Cl	-2.5	-15.6%	-5.8%	?	-12.2%
CCOC(=O)N1CCC(NCCNC(=O)c2ccccc2Cl)CC1	10.7	-11.2%	-16.6%	4.7%	-24.9%
NS(=O)(=O)c1ccc(CCNC(=O)CNCCc2ccc(C(F)(F)F)cc2)cc1	-61.4*	3.1%	-13.4%	?	?
COc1ccc(CCNC(=O)CCCc2ccccc2)cc1OC	-29.4	16.3%	-5.7%	0.9%	-17.2%
O=C(O)/C=C/C(=O)Nc1ccc(NC(=O)c2ccccc2)c(Cl)c1	?	-23.0%	2.8%	-0.9%	8.91µM*
CCCCN(CCCNC(=O)c1ccc2c(c1)NC(=O)CN2C)c1ccccc1	-98.3*	/	/	22.4µM*	/
COC(=O)C(=C/C(C)=C/c1cccnc1)C(=O)OC	?	-1.6%	1.9%	22.4µM*	-19.9%
O=C(c1ccc(F)c(S(=O)(=O)N2CCOCC2)c1)N1CCN(c2ccc(F)cc2)CC1	-64.8*	162.4%	-13.1%	-18.0%	19.0%
Cc1[nH]n(-c2ccccc2)c(=O)c1N=Nc1ccccc1O	-99.2*	-27.5%	-0.1%	5.2%	4.47µM*
Cc1ccc2c(=O)c(C(=O)c3cccc(Cl)c3)cn(CC(=O)NCc3ccc(F)cc3)c2n1	4.3	/	7.2%	-15.6%	/
CCOCCCNC(=S)NCCNc1nc2ccc(C)cc2cc1C#N	32.1	46.7%	-3.6%	16.8%	?
COc1cc(/C=C/C(=O)O)ccc1O	/	/	/	-5.6%	19.6%
